TRHR agonist = TRH receptor (human) agonism; P34981; TRHR cells, calcium flux fluo-8, FDSS agonist mode; activation, % at 2 µM; hit rate 0.18% among 360,000
Target sequence (P34981 whole entry, looked up): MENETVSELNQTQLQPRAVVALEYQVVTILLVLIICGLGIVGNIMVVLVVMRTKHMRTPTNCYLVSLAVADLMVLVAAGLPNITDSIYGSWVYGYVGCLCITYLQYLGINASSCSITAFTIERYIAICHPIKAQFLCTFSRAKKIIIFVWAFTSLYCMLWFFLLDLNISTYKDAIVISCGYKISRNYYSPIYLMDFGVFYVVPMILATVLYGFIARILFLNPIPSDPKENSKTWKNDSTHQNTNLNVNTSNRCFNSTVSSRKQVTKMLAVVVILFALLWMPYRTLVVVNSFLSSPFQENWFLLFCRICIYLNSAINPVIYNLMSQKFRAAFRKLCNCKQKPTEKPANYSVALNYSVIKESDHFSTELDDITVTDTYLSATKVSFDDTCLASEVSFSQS
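TRHR-expressing cells, plated overnight in medium with 10% serum, were loaded with fluo-8 calcium dye at room temperature. After a 10 s baseline, library compound was pin-added and calcium release was recorded kinetically (ex 480/em 530) as agonist response.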
D1 antag = human D1 dopamine receptor antagonism; P21728; HEK293 TREx D1 cells, calcium flux, dopamine EC80; hits give low values; activity change, negative = inhibition, % at 10 µM; hit rate 3.2% among 360,000; in the data active = activity change below about -30%
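Compound effects on dopamine-evoked calcium signalling were measured in tetracycline-induced HEK293 Trex D1 cells. Dopamine at EC80 followed a 180 s compound pre-read, and fluorescence was tracked kinetically for 180 s more.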
D1 agonist = agonists of human D1 dopamine receptor. P21728. HEK293 T-REx D1 cells, calcium flux, agonist mode. activation, % at 2 µM. hit rate 1% among 360,000
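Tetracycline-induced HEK293 TREx D1 cells, force-coupled to calcium signalling, were dye-loaded with a no-wash calcium kit. Compound was pin-added after a 10 s baseline. Fluorescence was read kinetically at 1 cycle/s for 180 s, with calcium rises flagged as agonism.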
TRHR enhancer = allosteric enhancers of human TRH receptor; TRHR cells, fluo-8 calcium fluorescence, EC20 TRH enhancement; enhancement, % at 2 µM; hit rate 0.66% among 360,000; AID 493056; in the data active = enhancement above about 30%
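TRHR-expressing cells loaded with fluo-8 calcium dye were read kinetically (ex 480/em 530) during compound addition, then stimulated with an EC20 of TRH (10 nM final). Enhancement of the Gq-mediated intracellular calcium response was scored.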
D1 PAM = potentiators of human D1 dopamine receptor; P21728; HEK293 TREx D1 cells, calcium flux, dopamine EC20 potentiation; potentiation, % at 10 µM; hit rate 0.036% among 360,000; AID 504651; in the data active = potentiation above about 30%
Epigenetic derep = derepresses silenced GFP reporter in murine cells; murine LDR cells, GFP reporter derepression, 30 h; Potency, µM (series often up to 53.9 µM), usual class: activators; AID 1865; hit rate 0.2% among 280,000; active = well fitted activation curve with a large enough effect; note: nearly all actives have a fitted effect of over 60% in size
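Derepression of a silenced CMV-GFP reporter in murine LDR cells is scored by enumerating GFP-positive cells with a laser-scanning microplate cytometer after 30 hours of treatment at 37 C.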
Each line names hits and unclear results; the compound was inactive in the other large screens. Hits are enriched below; roughly 4.6% of the tested compounds scored in any of these assays. Cut-off read from the data, not from the text of the source, unless noted: active = activation above about 30%; inactive = the rest.

C/C(=N\N=C(N)N)c1cc(Cl)ccc1Cl	D1 antag -44.6
CCCCc1ccc(C(=O)Nc2ccc3nc(N4CCN(CC)CC4)cc(C)c3c2)cc1	D1 antag -58.8
CCOC(=O)c1sc(NC(=O)c2c(C)nn(Cc3ccccc3)c2C)cc1C	D1 antag -45.0
COc1ccc(/C=C/CN2CCN(CCc3ccccc3)C(CCO)C2)cc1 (centres undefined)	TRHR enhancer 38.6
COc1ccc(Nc2c3c(nc4ccccc24)CCCC3)cc1OC	none
CCc1ccc2oc(=O)cc(CN3CCN(CCO)CC3)c2c1	D1 antag -50
CN(C)S(=O)(=O)c1cc(NC(=O)Cn2ccsc2=N)ccc1Cl	D1 antag -30
O=C(NCc1ccc(Cl)cc1)C1=Cc2cc(Br)ccc2OC1	none
O=C(O)c1ccc(CS(=O)c2cccc(C(F)(F)F)c2)o1 (centres undefined)	D1 antag -32
Cc1cc(=O)n(CC(=O)N2CCCc3ccccc32)c2c1c(C)nn2-c1cccc(F)c1	none
CCn1cc(C(=O)N2CCN(c3ccc(OC)cc3)CC2)c(=O)c2cc(S(=O)(=O)N(C)C3CCCCC3)ccc21	none
COc1ccc(NC(=O)c2ccco2)cc1NC(=O)COc1ccccc1Cl	none
CSC1=NC2C(N1)N(C)C(=O)N2C (centres undefined)	TRHR enhancer 38.6
CCCN1CCc2c(sc(NC(=O)c3ccc(S(=O)(=O)N(C)c4ccccc4)cc3)c2C(N)=O)C1	TRHR agonist 62.7, D1 agonist 132.9 (no result: Epigenetic derep)
NS(=O)(=O)c1ccc(NC(=O)COC(=O)C2CCCCC2)cc1	none
CC(C)c1ccc(OCC(=O)Nc2ccc(S(=O)(=O)Nc3ccccn3)cc2)cc1	none (no result: Epigenetic derep)
CCC1(c2ccc(OC)cc2)NC(=O)N(CC(=O)c2ccc3c(c2)OCCO3)C1=O (centres undefined)	D1 agonist 32.5 (no result: Epigenetic derep)
Cc1nn(CCCC(=O)Nc2cc(Oc3ccc(F)cc3)cc([N+](=O)[O-])c2)c(C)c1[N+](=O)[O-]	D1 antag -36
CCC(C)NC(=O)C(=O)Nc1c2c(nn1-c1ccccc1)CS(=O)(=O)C2 (centres undefined)	none (no result: D1 antag)
CC(C)(C)c1ccc(-n2nc(C#N)c(Cl)cc2=O)cc1	D1 antag -41
COc1ccccc1OCCSc1nc2ccccc2c(=O)[nH]1	D1 antag -41.2
COc1ccc(OC)c(-c2cc(C(=O)Nc3cccc(Cl)c3C)no2)c1	D1 antag -40
COc1ccc2c(c1)C(C)=CC(C)(C)N2S(=O)(=O)c1ccc(Br)cc1	D1 antag -30
CCOC(=O)c1ccccc1NC(=O)COC(=O)CC(C)(C)CC1=NS(=O)(=O)c2ccccc2N1	D1 antag -36.9
CC(C)(C)OC(=O)Cc1nnc(CNC(=O)c2ccccc2)s1	none (no result: Epigenetic derep)
Cc1[nH][nH]c(=O)c1C(c1c(C)[nH][nH]c1=O)c1cn(Cc2ccc(F)cc2)c2ccccc12	D1 antag -32
COc1ccc(N/C=C(\[N+](=O)[O-])S(=O)(=O)c2ccccc2)cc1	none (no result: Epigenetic derep)
CCCc1ccc(S(=O)(=O)Nc2ccc(C)c(NS(C)(=O)=O)c2)cc1	none
CC(=O)Nc1ccc(C(=O)OCC(=O)c2cccc([N+](=O)[O-])c2)cc1	none
CCOc1ccc(CNCc2c(C(=O)O)n(Cc3ccc(OC)cc3)c3ccccc23)cc1	none
CCc1cccc(NC(=O)CN2C(=O)COc3ccc(S(=O)(=O)Nc4ccccc4)cc32)c1	none
NC(=NC1C2CC3CC(C2)CC1C3)Nc1ccc(I)cc1 (centres undefined)	none (no result: TRHR agonist, D1 antag, D1 agonist, TRHR enhancer, D1 PAM)
COc1ccc2c(c1)C1(C)CC(C)(C)N2C(=O)N1c1ccccc1 (centres undefined)	D1 agonist 56
COc1ccc(OC)c(S(=O)(=O)N2CCN(S(=O)(=O)c3ccc4c(c3)OCCO4)CC2)c1	none (no result: Epigenetic derep)
CC(C)NC(=S)NC(=O)/C=C/c1ccc(F)cc1	D1 antag -81
CN(C(=O)CC1C(=O)NCCN1Cc1ccc(F)cc1)C1CCOCC1 (centres undefined)	none
Cc1ccc(NCc2cccn2-c2nnc(N3CCC(C(=O)NCCc4ccc(Cl)cc4)CC3)s2)cc1	none

From PubChem BioAssay
